Experimental findings from PubChem BioAssay AID504707 (The Scripps Research Institute Molecular Screening Center, 2011) are described below.

Screen size: about 340,000 compounds; about 280 (0.082%) were called active. What follows is part of a selection rich in actives, with near analogues and random picks from the rest. A number with no mark means an inactive call.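 The calls were made as follows: active = percent activation above the mean of all tested compounds plus 3 SD (cut at about 19% in these data); inactive = the rest.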

This assay has as its target cAMP-dependent protein kinase type I-alpha regulatory subunit (Bos taurus) + cAMP-dependent protein kinase catalytic subunit beta (Mus musculus) (UniProt P00514+P68181). The assay is described as follows: activators of PKA-R1A holoenzyme, primary screen, biochemical, fluorescence polarization, Cy5-IP20, bovine R1A, mouse PKAc (AID 504707).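 Also: higher means more PKAc released from R1A so a rise in polarization.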 The following applies: PKA-R1A dissociation, at 11.4 µM, stronger effect = higher value, scaled: DMSO 0%, 113 µM cGMP 100%.
On to `CCC(C)C1(C2CCCC2)NC(=O)NC1=O` (stereo not given), for which the activation was -4.54%.
The result for `Cc1ccc(CCNC(=O)c2ccc3nc4ccccc4c(=O)n3c2)cc1` reads 1.64%; that for `CC(Sc1ccc(S(=O)(=O)N2CCN(C)CC2)cn1)C(=O)NC1CCCC(C)C1C` (stereo not given), 1.21%.
With `CC1CCCC(NC(=O)COC(=O)c2ccccc2C(=O)N(C)C2CCCCC2)C1C` (stereo not given) the figure was 4.19%.
The result for `CC1(c2cccc(Br)c2)NC(=O)N(CC(=O)NCCC2=CCCCC2)C1=O` (stereo not given) reads -3.47%.
Take `C#CCN(C[C@H]1[C@H](OC(=O)NC2CCCC2)[C@H](OC(=O)NC2CCCC2)C[C@H]2C(=O)N(c3ccccc3)C(=O)[C@@H]12)S(=O)(=O)c1ccc(C)cc1`: the activation was 7.98%.
Take `C[C@H]1CN([C@@H](C)CO)C(=O)CCCn2nncc2CO[C@@H]1CN(C)S(=O)(=O)c1cccc(C#N)c1`: the activation was -0.38%.
With `CN(C)C(CNC(=O)c1cccc(S(=O)(=O)N2CCc3ccccc3C2)c1)c1ccccc1` (stereo not given) the figure was -0.91%; with `COc1cc(Br)c(-c2sc(Nc3ccccc3)n[n+]2-c2ccccc2)cc1OC`, -4.44%; with `CCc1nnc(NC(=O)c2ccco2)s1`, -1.79%.
With `CC(C)n1ncc2c(C(=O)N3CCN(Cc4cccs4)CC3)cc(C3CC3)nc21` the figure was 1.11%; with `NC(CSC(c1ccccc1)(c1ccccc1)c1ccc(-c2ccccc2)cc1)C(=O)O` (stereo not given), -6.56%.
Consider `CC1CC(NC(=S)N(C)C)CC(C)(C)C1` (stereo not given), for which the activation was 7.75%.
With `Cc1cccc(C(=O)C(O)(c2ccccc2)C2CCCCC2=O)c1` (stereo not given), the activation was -0.27%.
With `CC(=O)Nc1ccc(C=CC(=O)c2ccc([N+](=O)[O-])cc2)cc1` the figure was 4.15%; with `O=C(Nc1cccc(C(=O)O)c1)/C(=C\c1ccccc1)NC(=O)c1ccc(Br)o1`, 3.24%; with `CCCn1nnnc1NCc1ccc(OC)cc1`, -2.85%.
`CCOC(=O)c1cnn2c(SC)ncnc12`: the activation is 1.57%.
With `O=C(ON=C1CCN(S(=O)(=O)c2ccccc2)CC1)c1ccc(Cl)cc1` the figure was 6.75%; with `C[C@@H]1CN([C@H](C)CO)S(=O)(=O)c2ccc(C#CC3CCCCC3)cc2O[C@H]1CN(C)C(=O)Cc1ccncc1`, -5.17%.
With `CCCn1c(N)c(C(=O)CSc2nnc(Cc3cccs3)n2C2CC2)c(=O)[nH]c1=O` the figure was 9.54%.
For `CCOc1ccc(NC(=O)CN(C)C(=O)Cn2c(=O)cnc3ccccc32)cc1OCC`, the activation was -7.12%.
With `Cc1ccc(S(=O)(=O)/N=C2\C=C(NS(=O)(=O)c3ccc(C)cc3)C(=O)c3ccccc32)cc1` the figure was -6.85%; with `CN(C(=O)CSc1nnc(Nc2ccccc2)s1)C1CCS(=O)(=O)C1` (stereo not given), 19.6% (active); with `Cc1cccc(NS(=O)(=O)c2cc(Cl)ccc2Cl)n1`, -4.38%.
With `O=S1(=O)CCN(C2CCCCCCCCCCC2)CC1` the figure was 7.32%; with `C[C@H](CO)N1C[C@H](C)[C@@H](CN(C)Cc2ccc3c(c2)OCO3)OCc2cnnn2CCCC1=O`, -8.89%; with `C[C@H]1CN([C@@H](C)CO)C(=O)CCCn2cc(nn2)CO[C@@H]1CN(C)S(=O)(=O)c1ccc(-n2cccn2)cc1`, 4.21%.
With `CCOC(=O)c1cc(-c2sc(NC(=O)c3ccccc3)nc2C)n(-c2ccc(Br)cc2)n1` the figure was 4.25%.
In the case of `Cc1ccccc1OS(=O)(=O)c1cccc([N+](=O)[O-])c1`, the activation is 15.6%.
On to `O=C(c1ccc(N2CCCC2=O)cc1)N1CCN(c2ccc(C(F)(F)F)cc2[N+](=O)[O-])CC1`, for which the activation is 0.5%.
With `Cc1ccc(NC(=O)COC(=O)CN2CCSC2=O)cc1F` the figure was -5.13%; with `CN(C)c1ccc(NC(=O)CSc2n[nH]c(-c3ccco3)n2)cc1`, 7.46%.
The result for `CCN(CC)C(=O)C1=C(C)N(Cc2ccc(C(C)(C)C)cc2)C(=O)C(CC(=O)NCc2cccc3ccccc23)C1` (stereo not given) reads -15.8%.
Regarding `CCCCN=C(N)/C(C(=O)OCC)=C(\O)c1ccc(OC)cc1`, the activation was -0.11%.
As for `CCOc1ccc(C2NC(=S)NC3=C2CCc2ccccc23)cc1` (stereo not given), the activation was -2.38%.
The result for `O=C(COc1ccc(Br)cc1)OCC(=O)c1ccc[nH]1` reads -8.33%; that for `COc1cccc(NC(=O)CN(C)C(=O)c2cc(Cl)nc3ccccc23)c1`, 9.02%.
In the case of `C[C@@H]1CCCCO[C@H](CN(C)Cc2ccccc2)[C@@H](C)CN([C@H](C)CO)C(=O)c2cc(NS(=O)(=O)c3ccc(Cl)cc3)ccc2O1`, the activation is -4.59%.
With `C#CCN(C[C@@H]1[C@@H](OC(=O)NC2CC2)[C@@H](OC(=O)NC2CC2)Cn2c(=O)ccc(=O)n21)S(=O)(=O)c1ccc(C)cc1` the figure was -6.57%; with `Cc1csc(SCC(=O)Nc2ccc(C)c(S(=O)(=O)N(C)C)c2)n1`, -1.19%.
With `Cc1ccc(S(=O)(=O)N2CCOCC2)cc1NC(=O)c1ccncc1` the figure was -4.48%; with `COc1ccc(N)cc1NC(=O)CN1CCOCC1`, 8.37%.
For the compound `COc1cccc(NC(=O)N(C)C[C@@H]2Oc3ncc(Br)cc3C(=O)N([C@@H](C)CO)C[C@H]2C)c1`, the activation is -5.28%.
Turning to `Nc1nonc1-n1nnc(C(=O)N/N=C/c2ccc(Cl)cc2)c1-c1ccc2c(c1)OCO2`, the activation was -7.77%.
Take `CC(C)CCC(=O)Nc1cc(S(=O)(=O)N2CCOCC2)ccc1N1CCCC1`: the activation was -1.93%.
As for `COc1ccc(CN2C(=O)C(CC(=O)NCCCCc3ccccc3)CC(C(=O)N3CCOCC3)=C2C)cc1` (stereo not given), the activation is -0.11%.
The result for `CCS(=O)(=O)N1Cc2ccccc2CC1C(=O)Nc1nc2ccc(F)cc2s1` (stereo not given) reads 5.39%; that for `COCOCCn1cc(CN2CCS(=O)(=O)N(Cc3ccc(-c4ccccc4)cc3)C(CC(C)C)C2=O)nn1` (stereo not given), -7.1%.
The result for `Cc1ccc(-c2ccc(CN3C(C(C)C)C(=O)N(Cc4cn(CCC5OCCO5)nn4)CCS3(=O)=O)cc2)cc1` (stereo not given) reads -8.79%; that for `O=C(NCc1nnnn1-c1ccc(Cl)cc1)c1ccc2c(c1)OCO2`, 4.42%.
With `CC1=C(C(=O)Nc2cccc(C(=O)NCC(C)c3ccccc3)c2)SCCO1` (stereo not given) the figure was 9.58%.
Take `COc1ccc(C(CNC(=O)CSc2ccccc2)N2CCOCC2)cc1` (stereo not given): the activation was -7.96%.
With `COc1ccc(S(=O)(=O)N(C)C)cc1NC(=O)COC(=O)c1n[nH]c2ccccc12` the figure was 0.55%; with `CC(=O)Nc1ccc(SCC(=O)NC(=O)c2ccc(Cl)cc2)cc1`, 2.13%.
The result for `CSCCC1NC(=O)N(CC(=O)Nc2cccc(S(=O)(=O)N3CCCCCC3)c2)C1=O` (stereo not given) reads 4.33%; that for `CC(C)NC(=O)Nc1ccc2c(c1)C(=O)N([C@H](C)CO)C[C@H](C)[C@@H](CN(C)Cc1ccc(C(F)(F)F)cc1)OCCCC[C@@H](C)O2`, 3.01%; that for `C[C@@H]1CN([C@@H](C)CO)S(=O)(=O)c2ccc(-c3ccc(C(=O)N(C)C)cc3)cc2O[C@@H]1CN(C)Cc1ccccc1C(=O)O`, -3.75%.
The result for `O=C(NN=Cc1ccc2c(c1)CCC2)c1ccccc1O` reads 10.6%; that for `Cc1cc(C)c(C#N)c(SCC(=O)NN2CC(=O)N(c3ccccc3F)CC2=O)n1`, -8.96%.
For `c1ccc(Cn2nnc3c(NCC4CC4)ncnc32)cc1`, the activation was 5.88%.
The result for `COc1cccc(NC(=O)Nc2ccc(F)cc2)c1` reads 9.12%; that for `CC1CCN(C(=O)CSc2nnc(-c3ccco3)n2N)CC1`, -3.33%.
`OCC1OC(n2cnc3c(N4CCCC4)ncnc32)C(O)C1O` (stereo not given): the activation is 2.45%.
With `CCOC(=O)c1c(NC(=S)SC)sc(C(=O)N2CCc3ccccc3C2)c1C` the figure was -7.69%.
The result for `CC(C)CC1C(=O)N(Cc2cn(CC3CCCCC3)nn2)CCS(=O)(=O)N1Cc1ccc(-c2ccc(Cl)cc2)cc1` (stereo not given) reads -4.01%.
The result for `CC(=O)N1CCc2cc(S(=O)(=O)NC3CCCCC3)ccc21` reads 5.76%; that for `Cc1ccc(C(=O)O)cc1-c1ccc(/C=C2\SC(=O)N(CC(=O)Nc3ccc4c(c3)OCO4)C2=O)o1`, 0.69%; that for `Cc1ccc(NC(=O)Cn2sc3ccccc3c2=O)cc1`, 8.53%.
On to `COc1ccc2c(c1)CCCO[C@]21O[C@H](CCO)C[C@H](O)[C@H]1O`, for which the activation is -17.7%.
With `C[C@H]1CN([C@@H](C)CO)C(=O)c2cc(-c3ccccc3F)cnc2O[C@H]1CN(C)C(=O)C1CCOCC1` the figure was -7.74%; with `CCN1CCN(CCNC(=O)c2ccc3c(c2)NC(=O)/C(=C\c2cccc(Cl)c2)S3)CC1`, -8.75%.
With `C[C@@H]1CN([C@H](C)CO)C(=O)CCCn2cc(nn2)CO[C@H]1CN(C)S(C)(=O)=O` the figure was -6.01%; with `O=C1c2ccccc2-c2ccccc2NC1O` (stereo not given), 10.3%.
The result for `CSc1ncnc2c1ncn2CCCNCc1ccco1` reads -1.79%.
As for `Cc1ccc(S(=O)(=O)N2C[C@H]3C(=O)C[C@@H](c4cccc5ccccc45)N(S(=O)(=O)c4ccc(C)cc4)[C@H]3C[C@H]2c2ccc(Cl)cc2)cc1`, the activation was 1.48%.
The result for `COc1ccc(Cl)cc1NC(=O)CN(C)C(=O)c1cn(-c2ccccc2)nc1-c1cccs1` reads -7.71%; that for `Cc1ccc(Cc2c(-c3ccccc3)nc3ccc(Cl)cn23)cc1`, -1.62%.
The result for `Cc1ccc(C=O)c([B-](F)(F)F)c1` reads -6.39%; that for `Cc1cc(/C=C2/SC(=O)N(CC(=O)N3CCCC3)C2=O)c(C)n1C`, -2.71%; that for `CC1=C(C(=O)N2CCOCC2)CC(CC(=O)NCCN2CCOCC2)C(=O)N1CCC1=CCCCC1` (stereo not given), -5.53%.
Consider `COc1ccc(NC(=O)c2cc(=O)[nH]c3ccccc23)cc1S(=O)(=O)N1CCOCC1`, for which the activation was 3.45%.
With `Cc1ccc2nsnc2c1NC(=O)c1ccccc1[N+](=O)[O-]` the figure was -6.39%; with `CC1(C)NC(=O)N(CC(=O)Nc2ccc(-c3ccccc3)cc2)C1=O`, -8.93%.
As to `O=C(CNC(=O)N1CC(=O)Nc2ccccc21)Nc1ccc(Br)cc1F`, the activation was -0.99%.
